Reference: PubChem BioAssay (NCATS)
Several values for one entry are separate records, joined by “and”; a condition that tells them apart may be missing. Equal values may be shown once. Results filed as inconclusive are left out. Entries that show only a call come without a potency. Activity calls are given as the source filed them. Calls come from the whole dose curve; as a rule, active = well fitted curve in the direction sought with a large enough effect; inconclusive = small, poorly fitted or top-dose-only effect, or another doubt; inactive = no such curve, though single readings can be large; an effect the other way counts as inactive or inconclusive.

Tests used:
[1] = Primary qHTS for inhibitors of nuclear receptor binding SET domain protein 2 (NSD2) in an isogenic RCH-ACV NSD2 p.E1099K mutant (9B) (AID 1645876); note: nearly all actives have a fitted effect of over 70% in size; note: potency is the fitted concentration of half-maximal effect
[2] = Primary qHTS for inhibitors of nuclear receptor binding SET domain protein 2 (NSD2) in an RCH-ACV wild type WT cells (2C) (AID 1645877); note: nearly all actives have a fitted effect of over 70% in size; note: potency is the fitted concentration of half-maximal effect
[3] = NCATS anti-infectives library activity on HEK293 viability as a counter-qHTS vs the C. elegans viability qHTS (AID 1745854)
Method in brief: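 HEK293 cells, 1500 per well, exposed 24 hr at 37C in 5% CO2 to compounds in a 1:5 titration, up to 41.7 uM final. Viability read as CellTiter-Glo luminescence after 10 min at room temperature.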

Structure (SMILES)	Potency [1]	Potency [2]	outcome [3]
Nc1ncnc(Nc2ccccc2)n1	inactive	inactive	
NC(=O)N[C@@H](CCC(=O)O)C(=O)O	inactive	inactive	
CCCCCCCC(=O)OCC(COC(=O)CCCCCCC)OC(=O)CCCCCCC	inactive	inactive	
CO[C@@]1(NC(=O)C(C(=O)O)c2ccc(O)cc2)C(=O)N2C(C(=O)O)=C(CSc3nnnn3C)CO[C@@H]21 (some centres not stated)	inactive	inactive	
Cc1cccc(C)c1NC(=O)CC12CCCN1CCC2	inactive	inactive	
O=C(O)c1ccccc1C(=O)Nc1ccc(S(=O)(=O)Nc2nccs2)cc1	inactive	inactive	
C[C@@H]1CCC[C@H](C)N1	inactive	inactive	
CC(C)NC[C@@H](O)COc1ccc(CC(N)=O)cc1	inactive	inactive	
OCc1ccc(Cl)cc1Cl	inactive	inactive	inactive
O=c1[nH]c(=O)n([C@H]2C[C@H](O)[C@@H](CO)O2)cc1I	3.35 µM (active) and 662 nM (active)	2.99 µM (active) and 662 nM (active)	inactive
